Assay [1] is described as follows: qHTS assay to identify small molecule agonists of H2AX (AID 1224845; active means well fitted activation curve with a large enough effect in the signal ratio in the repeat runs, not every such curve was filed as active; the % refers to the signal ratio). In short, it runs like this: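 Wild-type CHO-K1 cells plated overnight, then exposed 3 hr at 37C to compounds at 15 concentrations (0.76% DMSO). Lysed, then HTRF anti-pH2AX(S139)-cryptate/anti-H2AX-d2 detection after 24 hr at room temperature; emissions 665 and 620 nm.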
Assay [2] is described as follows: qHTS assay to identify small molecule antagonists of the estrogen related receptor (ERR) signaling pathway from Tox21 library (AID 1224848). Further: nearly all actives have a fitted effect of over 50% in size. Further: potency means the concentration at half of the fitted maximal effect. In short, it runs like this:
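Tox21 10K compounds in DMSO tested for ERR pathway antagonism in NTP's ERR cell line; 18 h, 37 C exposure; ONE-Glo luminescence.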

Assay [3] in a line: A CellTox Green Cytotoxicity Assay to monitor cytotoxicity in HEK293 cells - 0 hour (AID 1224869). Further: nearly all actives have a fitted effect of over 50% in size. The essentials: (§1)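 Fluorescence from a DNA-binding dye excluded by viable cells was measured repeatedly in the same HEK293 wells (600 cells/well) during continuous compound exposure at 37 C. Each assay gives one read point: 0, 8, 16, 24, 32 or 40 h.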
The nature of assay [4]: A CellTox Green Cytotoxicity Assay to monitor cytotoxicity in HEK293 cells - 24 hour (AID 1224875). Further: nearly all actives have a fitted effect of over 45% in size. In short, it runs like this:
as §1

Assay [5] can be described thus: qHTS assay to identify small molecule agonists of the hypoxia (HIF-1) signaling pathway (AID 1224846; active means well fitted activation curve with a large enough effect in the signal ratio in the repeat runs, not every such curve was filed as active; the % refers to the signal ratio). The essentials:
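Compounds added to ME-180 cells carrying hypoxia-response-element beta-lactamase reporter (0.5% dialyzed FBS, 5 h preplating), 17 h at 37C; agonist activity detected by CCF4-AM B/G FRET read-out.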

Assay [6] can be described thus: qHTS assay to identify small molecule agonists of H2AX - cell viability counter screen (AID 1224847; calls by dose curve; further: nearly all actives have a fitted effect of over 30% in size; further: potency means the concentration at half of the fitted maximal effect). In short, it runs like this: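 Wild-type CHO-K1 cells (10% FBS medium) were plated overnight at 37C, exposed to compounds at 15 concentrations for 3 hr at 37C (0.76% DMSO final), and viability was read as CellTiter-Glo luminescence after 30 min at room temperature.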

A short description of assay [7]: qHTS assay to identify small molecule agonists of the estrogen related receptor (ERR) signaling pathway from Tox21 library (AID 1224849; calls by dose curve; further: nearly all actives have a fitted effect of over 15% in size). The following applies: ERR reporter cell line, ONE-Glo luciferase, 18 h; at 92.4 µM (top of the series) unless noted. In short, it runs like this:
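Luminescent agonist read-out (One-Glo, 30-minute room-temperature incubation) following 18-hour compound treatment at 37 C of the ERR cell line, which had been plated 6 hours before dosing.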

Assay [8] in a line: qHTS RealTime-Glo MT Cell Viability Assay in HepG2 cells - 24 hour (AID 1224867). Further: nearly all actives have a fitted effect of over 50% in size. The essentials: (§2)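 HepG2 cells were seeded at 600 cells/well together with NanoLuc luciferase and a cell-permeant prosubstrate, preincubated 5 h at 37 C/5% CO2, then pin-dosed with compounds in DMSO. Nonlytic luminescence from viable cells was read at each time point.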
Assay [9] in a line: qHTS RealTime-Glo MT Cell Viability Assay in HEK293 cells - 32 hour (AID 1224868). Further: nearly all actives have a fitted effect of over 50% in size. Further: potency means the concentration at half of the fitted maximal effect. In short, it runs like this:
(§3)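 HEK293 cells were seeded at 600 cells/well together with NanoLuc luciferase and cell-permeant prosubstrate, preincubated 5 h at 37 C/5% CO2, then given compound in DMSO by pintool. Luminescence from viable-cell prosubstrate reduction was read repeatedly over 40 h.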

Assay [10] can be described thus: qHTS RealTime-Glo MT Cell Viability Assay in HepG2 cells - 40 hour (AID 1224870). Further: nearly all actives have a fitted effect of over 50% in size. In short, it runs like this:
(§4)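 HepG2 cells mixed with RealTime-Glo MT reagents (NanoLuc plus cell-permeant prosubstrate) were seeded at 600 cells/well, incubated 5 h at 37 C/5% CO2, then pinned with compounds in DMSO; nonlytic luminescence tracked viability during 40 h treatment.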

Assay [11] is described as follows: A CellTox Green Cytotoxicity Assay to monitor cytotoxicity in HEK293 cells - 40 hour (AID 1224871). Further: nearly all actives have a fitted effect of over 45% in size. The essentials:
as §1

Assay [12] is described as follows: qHTS RealTime-Glo MT Cell Viability Assay in HEK293 cells - 16 hour (AID 1224872). Further: nearly all actives have a fitted effect of over 50% in size. Further: potency means the concentration at half of the fitted maximal effect. The essentials:
as §3

A short description of assay [13]: qHTS RealTime-Glo MT Cell Viability Assay in HepG2 cells - 8 hour (AID 1224873). Further: nearly all actives have a fitted effect of over 55% in size. The essentials: as §4
Assay [14] is described as follows: qHTS RealTime-Glo MT Cell Viability Assay in HEK293 cells - 40 hour (AID 1224874). Further: nearly all actives have a fitted effect of over 50% in size. Further: potency means the concentration at half of the fitted maximal effect. The following applies: RealTime-Glo luminescence; max response: stronger effect = lower value. The essentials:
(§5)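 Luminescence, which tracks viable cell number through reduction of the prosubstrate to a NanoLuc substrate, was read over continuous 37 C culture. Cells (600/well) were premixed with reagent and rested 5 h before 23 nL of compound in DMSO was pinned.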

Assay [15] is described as follows: A CellTox Green Cytotoxicity Assay to monitor cytotoxicity in HepG2 cells - 16 hour (AID 1224876). Further: nearly all actives have a fitted effect of over 45% in size. In short, it runs like this: (§6)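 Real-time cytotoxicity: fluorescence of a cell-impermeant cyanine dye binding DNA of dead HepG2 cells, measured repeatedly (0–40 h) during compound exposure at 37 C. Cells seeded 600/well with reagent, dosed after 5 h.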
A short description of assay [16]: qHTS RealTime-Glo MT Cell Viability Assay in HepG2 cells - 32 hour (AID 1224877). Further: nearly all actives have a fitted effect of over 55% in size. The essentials:
as §2

The nature of assay [17]: A CellTox Green Cytotoxicity Assay to monitor cytotoxicity in HepG2 cells - 24 hour (AID 1224878). Further: nearly all actives have a fitted effect of over 45% in size. The essentials: as §6
The nature of assay [18]: A CellTox Green Cytotoxicity Assay to monitor cytotoxicity in HepG2 cells - 40 hour (AID 1224879). Further: nearly all actives have a fitted effect of over 40% in size. The essentials: as §6
Assay [19] is described as follows: qHTS RealTime-Glo MT Cell Viability Assay in HEK293 cells - 0 hour (AID 1224880). In short, it runs like this: as §5
Assay [20] can be described thus: A CellTox Green Cytotoxicity Assay to monitor cytotoxicity in HEK293 cells - 32 hour (AID 1224881). Further: nearly all actives have a fitted effect of over 40% in size. Further: potency means the concentration at half of the fitted maximal effect. In short, it runs like this:
as §1

Records with an inconclusive call do not appear. A structure can be active in one record and inactive in another. Activity calls are given as the source filed them. Unless noted, the call rests on the fitted dose curve; in most records, active means well fitted curve in the direction sought with a large enough effect in the repeat runs; inconclusive means weak or mixed curves; inactive means no such curve, though single readings can be large; an effect the other way counts as inactive or inconclusive.

From PubChem BioAssay (Tox21) come the findings set out here.
On the % scale 0 is the no-effect control and ±100 the full control effect.

With `O=[N+]([O-])C(Br)(CO)CO`, the Potency result in assay [1], in assay [2], in assay [3] and in assay [4] was “inactive” in each case.
`CCO[C@H]1O[C@@H]2OC3(C)CC[C@H]4[C@H](C)CC[C@@H]([C@H]1C)[C@@]24OO3`: in assay [5], the result was inactive. Moreover, the Potency result in [6], in assay [8], in [9], in [3], in [10] and in assay [11] was “inactive” throughout. In addition, the Potency result in [12], in assay [13], in assay [4], in [15], in [16] and in assay [17] was “inactive” in each case. Besides, the Potency result in [18], in assay [19] and in assay [20] was “inactive” in each case. The Potency in assay [2] is 0.531 µM (active). Also, the activity change, positive = activation in [7] is -53.8% [at 42.5 µM] (inactive). Moreover, the max response in assay [14] was -21.5% (inactive).
On to `CCOP(=S)(OCC)Oc1nc(Cl)c(Cl)cc1Cl`, for which the result in [5] was inactive. Moreover, the Potency in assay [6] was 56.8 µM (active); in assay [9] it was 21.9 µM (active) and inactive; in [12], 21.9 µM (active) and inactive; in assay [14], 24.6 µM (active); in [20], 39 µM (active) and inactive. Further, the Potency entry in assay [8], in [3], in [10], in [13], in assay [15] and in assay [16] was “inactive” each time. Moreover, the Potency result in assay [17], in [18] and in assay [19] was “inactive” in each case. For the same compound, in [14], the max response was -11.7% (inactive).
On to `COCCOCCO`, for which the Potency entry in assay [2], in assay [8], in [9], in [3], in assay [10] and in assay [11] was “inactive” each time. The Potency result in assay [12], in assay [13], in [4], in [15], in assay [16] and in assay [17] was “inactive” each time. Further, the Potency entry in assay [18], in assay [19] and in [20] was “inactive” in each case. Besides, the activity change, positive = activation in [7] was 18.2% (active).
On to `CCOP(=S)(OCC)SCn1nnc2ccccc2c1=O`, for which the call in [5] was inactive. The results for the Potency in assay [2], in assay [9] and in [12] were 27.3 µM (active), 21.9 µM (active) and 21.9 µM (active), respectively. Also, the activity change, positive = activation in assay [7] was -48.2% (inactive). For the same compound, the Potency entry in [8], in assay [3], in assay [10], in assay [11], in assay [4] and in [15] was “inactive” each time. For the same compound, the Potency result in assay [16], in assay [17], in [18], in assay [19] and in assay [20] was “inactive” throughout.
On to `O=S1(=O)OC(c2cc(Br)c(O)c(Br)c2)(c2cc(Br)c(O)c(Br)c2)c2ccccc21`, for which the compound was called inactive in assay [5]. Further, in assay [6], the Potency was 8.23 µM (active). Besides, the Potency entry in assay [8], in assay [9], in assay [3], in assay [10], in [11] and in assay [12] was “inactive” in each case. Further, the Potency entry in assay [13], in assay [4], in [15], in assay [16], in assay [17] and in assay [18] was “inactive” throughout.
Consider `CN(C)c1ccc(N(C)C)cc1`, for which the compound was classed as inactive in [5]. Moreover, the Potency result in assay [8], in assay [3], in [10], in assay [11], in assay [12] and in assay [13] was “inactive” each time. For the same compound, the Potency result in assay [4], in [15], in assay [16], in assay [17], in assay [18] and in [19] was “inactive” in each case.
